Calls of active or inactive are those of the source.
Legend:
[1] = optical density shifts of acrAB sulA E. coli – strain DRC41, OD650, 48 h, E. coli filamentation inducer project, primary screen (AID 1152); settings: higher = more signal, called active from +8 up or from −8 down;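 note: E. coli MC1000 strain DRC41 lacking acrAB efflux pump and sulA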
[2] = probe aLefty1 binding on compound microarray – biochemical, small-molecule microarray, 635/667 nm fluorescence, primary screen (AID 1153); settings: higher = more signal;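 note: score merges spot fluorescence with signal-to-noise ratio from the scanned slide images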
[3] = plasmodial surface anion channel blockers, osmotic lysis – cell-based, P. falciparum Indochina, OD700, 1 h, primary screen (AID 1154); settings: P. falciparum Indochina infected RBC osmotic lysis, higher = more signal, called active from +8 up or from −8 down
[4] = plasmodial surface anion channel blockers, osmotic lysis – cell-based, P. falciparum Indochina, OD700, 2 h, primary screen (AID 1155);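 note: lysis reports solute entry through the parasite surface anion channel PSAC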; settings: P. falciparum Indochina infected erythrocytes, higher = more signal, called active from +8 up or from −8 down
[5] = changes in parasitized red cell lysis, either direction – P. falciparum Indochina, OD700, 3 h, PSAC antagonist project, primary screen (AID 1156); settings: P. falciparum-infected erythrocytes, osmotic lysis, higher = more signal, called active from +8 up or from −8 down
[6] = plasmodial surface anion channel blockers, osmotic lysis – cell-based, P. falciparum Indochina, OD700, 18 h, primary screen (AID 1157); settings: P. falciparum Indochina infected erythrocytes, osmotic lysis OD700, 18 h; higher = more signal, called active from +8 up or from −8 down
[7] = S6 kinase pathway phospho-S6 level changes – cell-based, A549, cytoblot, luminescence, serum-stimulated, primary screen (AID 1158); settings: 5 h, higher = more signal;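 note: serum-stimulated A549 lung adenocarcinoma cells; signal is phosphorylated S6 detected by cytoblot immunostaining with HRP secondary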
[8] = molecular target: NADPH oxidase 2 (Homo sapiens) (UniProt P04839); test: compounds shifting NOX2 Amplex Red fluorescence – cell-based, HEK293-NOX2, PMA-stimulated, NOX inhibitor project, primary screen (AID 1159); settings: 45 min, higher = more signal, called active from +8 up or from −8 down; note: test concentration not given here
Chain of NADPH oxidase 2 (Homo sapiens) (P04839 whole entry, looked up): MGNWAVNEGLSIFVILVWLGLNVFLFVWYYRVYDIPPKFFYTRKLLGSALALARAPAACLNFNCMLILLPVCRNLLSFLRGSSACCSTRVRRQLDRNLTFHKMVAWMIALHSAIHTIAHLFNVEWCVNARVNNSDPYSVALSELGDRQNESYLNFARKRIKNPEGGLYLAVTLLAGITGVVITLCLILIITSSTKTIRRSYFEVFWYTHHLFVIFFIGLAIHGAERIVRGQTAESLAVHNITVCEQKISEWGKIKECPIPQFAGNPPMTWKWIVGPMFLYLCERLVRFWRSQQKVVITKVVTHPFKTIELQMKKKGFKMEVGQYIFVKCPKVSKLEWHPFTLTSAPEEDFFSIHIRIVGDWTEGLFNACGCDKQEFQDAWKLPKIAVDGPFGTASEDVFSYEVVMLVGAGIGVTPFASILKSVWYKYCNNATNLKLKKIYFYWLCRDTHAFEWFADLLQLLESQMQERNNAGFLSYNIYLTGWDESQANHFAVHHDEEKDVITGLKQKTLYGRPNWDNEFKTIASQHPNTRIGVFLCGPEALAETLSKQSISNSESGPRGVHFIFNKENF

[9] = molecular target: NADPH oxidase 4 (Homo sapiens) (UniProt Q9NPH5); test: compounds shifting NOX4 Amplex Red fluorescence – cell-based, HEK293-NOX4, tetracycline-induced, NOX inhibitor project, primary screen (AID 1160); settings: HEK293-NOX4, Amplex Red H2O2 fluorescence, 45 min; higher = more signal, called active from +8 up or from −8 down
Chain of NADPH oxidase 4 (Homo sapiens) (Q9NPH5 whole entry, looked up): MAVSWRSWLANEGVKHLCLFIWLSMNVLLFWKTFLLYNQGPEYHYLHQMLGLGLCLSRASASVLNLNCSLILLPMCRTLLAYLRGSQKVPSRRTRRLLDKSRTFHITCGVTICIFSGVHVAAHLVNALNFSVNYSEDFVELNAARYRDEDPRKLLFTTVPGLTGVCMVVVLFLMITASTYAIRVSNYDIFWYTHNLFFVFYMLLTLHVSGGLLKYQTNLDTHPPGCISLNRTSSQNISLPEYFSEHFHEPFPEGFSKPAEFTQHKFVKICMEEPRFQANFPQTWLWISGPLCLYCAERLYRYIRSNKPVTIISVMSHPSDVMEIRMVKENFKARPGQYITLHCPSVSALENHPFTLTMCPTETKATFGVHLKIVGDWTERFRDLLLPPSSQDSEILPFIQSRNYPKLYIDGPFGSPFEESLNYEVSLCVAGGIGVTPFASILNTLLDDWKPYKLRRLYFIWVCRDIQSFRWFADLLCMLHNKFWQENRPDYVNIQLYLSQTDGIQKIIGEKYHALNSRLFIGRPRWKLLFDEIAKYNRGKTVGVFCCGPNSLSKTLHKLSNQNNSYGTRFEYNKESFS

[10] = molecular target: NADPH oxidase 5 (Homo sapiens) (UniProt Q96PH1); test: compounds shifting NOX5 Amplex Red fluorescence – cell-based, HEK293-NOX5, NOX inhibitor project, primary screen (AID 1161); settings: HEK293-NOX5, ionomycin, 45 min, higher = more signal
Chain of NADPH oxidase 5 (Homo sapiens) (Q96PH1 whole entry, looked up): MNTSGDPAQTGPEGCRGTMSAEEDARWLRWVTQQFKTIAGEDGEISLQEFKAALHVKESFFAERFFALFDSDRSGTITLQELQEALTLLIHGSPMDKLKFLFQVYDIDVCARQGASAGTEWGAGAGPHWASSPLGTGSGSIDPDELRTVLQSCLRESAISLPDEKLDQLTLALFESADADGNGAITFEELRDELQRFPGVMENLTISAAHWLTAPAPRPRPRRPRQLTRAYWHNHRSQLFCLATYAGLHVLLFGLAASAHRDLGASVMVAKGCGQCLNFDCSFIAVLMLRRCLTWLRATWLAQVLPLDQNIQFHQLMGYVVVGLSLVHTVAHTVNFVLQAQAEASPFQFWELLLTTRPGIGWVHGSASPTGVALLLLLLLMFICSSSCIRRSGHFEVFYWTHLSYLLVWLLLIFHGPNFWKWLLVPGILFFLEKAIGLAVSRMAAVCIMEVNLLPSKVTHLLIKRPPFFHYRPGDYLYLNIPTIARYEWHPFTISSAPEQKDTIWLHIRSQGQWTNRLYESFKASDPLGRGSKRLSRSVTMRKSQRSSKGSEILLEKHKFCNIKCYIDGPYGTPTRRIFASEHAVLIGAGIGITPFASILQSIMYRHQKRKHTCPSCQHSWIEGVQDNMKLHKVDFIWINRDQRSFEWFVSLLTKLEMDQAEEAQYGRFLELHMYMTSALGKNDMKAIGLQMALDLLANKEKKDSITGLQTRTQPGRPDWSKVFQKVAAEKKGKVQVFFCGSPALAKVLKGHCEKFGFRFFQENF

[11] = compound effects on lung adenocarcinoma cell viability – A549, calcein-AM fluorescence, 48 h, basal, profiling panel (AID 1162); settings: higher = more signal; note: test concentration not given here
[12] = compound effects on differentiated 3T3-L1 adipocyte viability – cell-based, 3T3-L1 adipocytes, calcein-AM fluorescence, 48 h, basal, profiling panel (AID 1163); settings: 3T3-L1 adipocytes viability, higher = more signal; note: test concentration not given here
[13] = compound effects on hepatocellular carcinoma cell viability – HepG2, calcein-AM fluorescence, 48 h, basal, profiling panel (AID 1164); settings: higher = more signal; note: test concentration not given here
[14] = compound effects on multiple myeloma cell viability – MM1S, calcein-AM fluorescence, 48 h, basal, profiling panel (AID 1165); settings: higher = more signal;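 note: viability of MM1S multiple myeloma cells under basal unstimulated conditions; test concentration not given here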
[15] = calcein-AM signal in unstimulated myeloma cells – cell-based, calcein-AM fluorescence, 48 h, PK04 Diversity Set, profiling panel (AID 1166); settings: RPMI8226 myeloma viability, higher = more signal;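 note: cells grown under basal conditions without added stimulus; test concentration not given here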
[16] = JC-1 mitochondrial signal, unstimulated HepG2 cells – cell-based, JC-1 fluorescence, 24 h, 100 nL compound, profiling panel (AID 1167); settings: HepG2 mitochondrial potential, higher = more signal; note: test concentration not given here
[17] = JC-1 mitochondrial signal, unstimulated adipocytes – cell-based, JC-1 fluorescence, 3T3-L1 adipocytes, 24 h, 100 nL compound, profiling panel (AID 1168); settings: JC-1 mitochondrial fluorescence, higher = more signal, called active from +8 up or from −8 down; note: test concentration not given here
[18] = JC-1 mitochondrial signal, unstimulated myeloma cells – cell-based, JC-1 fluorescence, RPMI8226, 24 h, 100 nL compound, profiling panel (AID 1169); settings: JC-1 mitochondrial potential fluorescence, higher = more signal; note: test concentration not given here
[19] = JC-1 mitochondrial signal, unstimulated MM1S myeloma – cell-based, JC-1 fluorescence, 24 h, 100 nL compound, profiling panel (AID 1170); settings: MM1S mitochondrial potential, higher = more signal; note: test concentration not given here
[20] = resazurin metabolic signal in A549 cells – cell-based, resazurin fluorescence, 24 h, PK04 Diversity Set, profiling panel (AID 1171); settings: A549 viability, higher = more signal, called active from +8 up or from −8 down; note: test concentration not given here

Row | SMILES | z-score [1] | composite z-score [2] | z-score [3] | z-score [4] | z-score [5] | z-score [6] | z-score [7] | z-score [8] | z-score [9] | z-score [10] | z-score [11] | z-score [12] | z-score [13] | z-score [14] | z-score [15] | z-score [16] | z-score [17] | z-score [18] | z-score [19] | z-score [20]
1 | [N-]=[N+]=NCc1ccccc1C[C@@]1(C(=O)NCCN2CCOCC2)N=C(c2ccc(OCCCO)cc2)O[C@@H]1c1ccccc1N=[N+]=[N-] | -0.337 (inactive) | 0.534 | 31.3 (active) | 27.4 (active) | 2.72 (inactive) | 2.46 (inactive) | 1.17 | -3.58 (inactive) | -1.36 (inactive) | -2.32 | -1.6 | 1.61 | -1.05 | -1.31 | -3.68 | 0.862 | -1.38 (inactive) | -0.923 | -1.12 | -0.0172 (inactive)
2 | COCCOC(=O)N1C(=O)[C@@]2(c3cc(C#CCNC(N)=O)ccc31)[C@H](C(=O)N1CCCCCCC1)[C@H]1C(=O)O[C@H](c3ccccc3)[C@H](c3ccccc3)N1[C@@H]2c1ccc(O)cc1 | -0.455 (inactive) | -0.0945 | -0.0508 (inactive) | -0.164 (inactive) | -0.271 (inactive) | 0.0404 (inactive) | 0.0746 | 2.56 (inactive) | 0.475 (inactive) | 1.73 | 0.614 | -0.369 | -0.395 | -0.787 | 0.337 | -2.08 | -0.379 (inactive) | -0.216 | 0.444 | -0.171 (inactive)
3 | CC(C)CNC(=O)[C@@]1(c2ccc([N+](=O)[O-])cc2)CC(=O)N(C2CCCCC2)[C@@H]1c1ccc(CO)cc1I | -0.826 (inactive) | 0.213 | 10.8 (active) | 2.15 (inactive) | 3.67 (inactive) | 0.794 (inactive) | -0.183 | 0.685 (inactive) | 0.486 (inactive) | 1.74 | 0.304 | 0.13 | -0.108 | -2 | -0.317 | 1.15 | -0.472 (inactive) | -0.296 | 0.0603 | 1.02 (inactive)
4 | C=CCNC(=O)[C@H]1[C@@H]2C(=O)O[C@@H](c3ccccc3)[C@@H](c3ccccc3)N2[C@@H](c2ccccc2OCCO)[C@]12C(=O)N(C(=O)OCCOC)c1ccc(C#CC3=CCCCC3)cc12 | 0.687 (inactive) | 0.944 | 2.75 (inactive) | 1.32 (inactive) | -0.032 (inactive) | 0.725 (inactive) | -0.321 | 2.28 (inactive) | -0.678 (inactive) | 1.58 | -1.51 | 0.963 | -0.882 | -3.35 | -3.88 | 0.215 | 1.06 (inactive) | -0.924 | -1.49 | -1.02 (inactive)
5 | O=C1NC(=O)C2C1C=CC(C(O)c1c(F)cccc1Cl)N2Nc1ccccn1 (stereo not given) | -0.805 (inactive) | 0.245 | -0.0298 (inactive) | 0.653 (inactive) | -0.254 (inactive) | 0.828 (inactive) | -1.1 | -1.84 (inactive) | -3 (inactive) | -2.23 | 0.0619 | -0.92 | 0.0038 | 0.312 | -0.825 | -1.05 | -0.957 (inactive) | -0.517 | 0.15 | -0.609 (inactive)
6 | CON(C)C(=O)C=C1C[C@@H](c2cccc(Cl)c2)O[C@@H](c2cccc(Cl)c2)O1 | -0.511 (inactive) | -0.0035 | 9.13 (active) | 2.17 (inactive) | -1.24 (inactive) | 1.47 (inactive) | 0.178 | -0.0563 (inactive) | -0.986 (inactive) | 0.0304 | -1.5 | 0.559 | -2.18 | -2.44 | -4.18 | 3.67 | 0.748 (inactive) | -1.09 | -1.16 | 2.23 (inactive)
7 | CCCCC(=C=CC[C@@H](O)c1ccc(OCCO)cc1)C[C@@H](O)COCc1ccccc1 | 1.98 (inactive) | 0.596 | 16.5 (active) | 1.73 (inactive) | -0.0577 (inactive) | -0.237 (inactive) | 1.95 | -2.67 (inactive) | -0.61 (inactive) | -2.45 | 2.64 | 0.716 | 2.15 | -1.35 | -0.586 | 0.605 | -0.0104 (inactive) | 0.178 | -1.18 | 0.812 (inactive)
8 | CCOC(=O)C[C@H]1[C@H](OC(=O)c2ccccc2-c2ccccc2)[C@@H](NC(=O)c2ccc3ccccc3n2)c2cc(OCCCO)ccc2N1C(=O)c1ccc2ccccc2n1 | 1.17 (inactive) | -0.0747 | 3.67 (inactive) | -0.774 (inactive) | -1.88 (inactive) | -2.15 (inactive) | 0.112 | 1.18 (inactive) | 1.07 (inactive) | 2.5 | 0.923 | 1.65 | 0.877 | 0.497 | -0.237 | 2.39 | 0.309 (inactive) | 0.356 | -0.845 | 0.545 (inactive)
9 | COCCOC(=O)N1C(=O)[C@@]2(c3cc(C#Cc4ccc(OC)cc4)ccc31)[C@H](C(=O)NC[C@H](O)c1ccccc1)[C@H]1C(=O)O[C@H](c3ccccc3)[C@H](c3ccccc3)N1[C@@H]2c1ccc(O)cc1 | -0.16 (inactive) | 0.289 | 1.48 (inactive) | 0.702 (inactive) | -0.784 (inactive) | 0.704 (inactive) | 0.236 | 1.04 (inactive) | 0.0374 (inactive) | 0.00809 | -0.24 | 0.711 | -0.862 | -2.08 | -2.34 | -2.11 | 1.54 (inactive) | -0.723 | 0.122 | 0.397 (inactive)

Reference: PubChem BioAssay
